# Laboratory results: PubChem BioAssay (Tox21)
# “And” between values parts separate entries of the source, which are not always exact repeats. Equal entries are not always repeated. Results filed as inconclusive are left out. Entries that show only a call come without a potency. The source made the active and inactive calls. Unless noted, the call rests on the fitted dose curve; in most records, active means well fitted curve in the direction sought with a large enough effect in the repeat runs; inconclusive means weak or mixed curves; inactive means no such curve, though single readings can be large; an effect the other way counts as inactive or inconclusive.
# Assays:
# [1] = qHTS assay for small molecule agonists of the p53 signaling pathway - cell viability (AID 651633; calls by dose curve; further: nearly all actives have a fitted effect of over 30% in size; further: potency means the concentration at half of the fitted maximal effect)
# Method in brief: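 p53RE-bla cells were treated with compound for 16 hours at 37 C. Cytotoxicity was then measured as CellTiter-Glo luminescence after 30 min at room temperature.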
# [2] = qHTS assay for small molecules that induce genotoxicity in human embryonic kidney cells expressing luciferase-tagged ATAD5 - cell viability (AID 651634; calls by dose curve; further: nearly all actives have a fitted effect of over 25% in size; further: potency means the concentration at half of the fitted maximal effect)
# Method in brief: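 Quantitative high-throughput format. HEK293T cells expressing ATAD5 fused to luciferase were plated at 2,000 cells/well and treated 15.5 hr with compound versus DMSO. Viability was determined by fluorescent live-cell protease substrate, 30 min at 37C.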
# [3] = qHTS assay for small molecule disruptors of the mitochondrial membrane potential - cell viability (AID 720634; calls by dose curve; further: nearly all actives have a fitted effect of over 20% in size; further: potency means the concentration at half of the fitted maximal effect)
# Method in brief: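 Same-well counter-screen: following the MMP dye addition, CellTiter-Glo was added to 1 hr compound-treated HepG2 cells and luminescence read after 30 min at room temperature.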
# [4] = qHTS assay to test for compound auto fluorescence at 590 nm (red) in HepG2 cells (AID 720674)
# Method in brief: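 Seeding: 2,000 HepG2 cells/well, MEM/10% FBS, overnight 37 C. Dosing: compound vs DMSO. Incubation: 1 hr, 37 C, 5% CO2. Read: fluorescence 540 ex/590 em, Rose Bengal sodium as red reference.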
# [5] = qHTS assay to test for compound auto fluorescence at 535 nm (green) in HepG2 cells (AID 720675)
# [6] = qHTS assay to test for compound auto fluorescence at 460 nm (blue) in HEK293 cells (AID 720678)
# Method in brief: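 Blue read-out at excitation 405 nm and emission 460 nm follows overnight compound exposure of HEK293 cells at 37C in 5% CO2. Activity is given as auto fluorescence equivalency to triamterene.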
# [7] = qHTS assay to test for compound auto fluorescence at 535 nm (green) in HEK293 cells (AID 720680)
# [8] = qHTS assay to test for compound auto fluorescence at 460 nm (blue) in HEK293 cell free culture (AID 720681)
# Method in brief: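 Compounds were added to cell-free DMEM with 10% FBS and fluorescence read directly. The blue channel used 405 nm excitation and 460 nm emission, with triamterene as the reference fluorophore.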
# [9] = qHTS assay to test for compound auto fluorescence at 535 nm (green) in HEK293 cell free culture (AID 720682)
# Method in brief: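 Green-channel intensity (Ex/Em 485/535 nm) was recorded from compound-treated wells containing only DMEM with 10% FBS. Fluorescein provided the equivalency standard.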
# [10] = qHTS assay to test for compound auto fluorescence at 590 nm (red) in HepG2 cell free culture (AID 720684)
# Method in brief: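 Rose Bengal sodium served as the reference for red signal. Test compounds were dispensed into serum-containing MEM (10% FBS) without cells, and plates were read at 540/590 nm.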
# [11] = qHTS assay to test for compound auto fluorescence at 460 nm (blue) in HepG2 cell free culture (AID 720685)
# Method in brief: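 Cell-free plates of MEM plus 10% FBS received 23 nL compound or DMSO vehicle; blue-channel (405/460 nm) intensity scored against triamterene as reference fluorophore.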
# [12] = qHTS assay to test for compound auto fluorescence at 460 nm (blue) in HepG2 cells (AID 720687); further: potency means the concentration at half of the fitted maximal effect
# Method in brief: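 HepG2 cells in MEM with 10% FBS, attached overnight at 37 C, were exposed to compound or DMSO for 1 hr at 37 C, 5% CO2. Blue fluorescence was read at 405/460 nm, with triamterene as reference fluorophore.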
# [13] = qHTS assay to test for compound auto fluorescence at 590 nm (red) in HEK293 cells (AID 720679)
# Method in brief: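 Red channel, Ex/Em 540/590nm; signal expressed as equivalency to Rose Bengal sodium. HEK293, 2,000 cells/well, 10% dialyzed FBS; 23 nL compound pinned after 4-5 hr attachment; overnight 37C/5% CO2 before reading.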
# [14] = qHTS assay to test for compound auto fluorescence at 590 nm (red) in HEK293 cell free culture (AID 720683)
# Method in brief: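 Cell-free wells of DMEM with 10% FBS received compound, and intrinsic fluorescence was read at excitation/emission 540/590 nm. Values expressed as equivalence to Rose Bengal sodium.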
# [15] = qHTS assay to test for compound auto fluorescence at 535 nm (green) in HepG2 cell free culture (AID 720686)
# [16] = biological target: Glucocorticoid receptor (Homo sapiens) (UniProt P04150); test: qHTS assay to identify small molecule agonists of the glucocorticoid receptor (GR) signaling pathway (AID 720691; active means well fitted activation curve with a large enough effect in the signal ratio in the repeat runs, not every such curve was filed as active; the % refers to the signal ratio; further: potency means the concentration at half of the fitted maximal effect); conditions: GR-bla HeLa, beta-lactamase reporter ratio, 18 h; activation: at 62.4 µM (top of the series)
# Method in brief: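 A HeLa cervical cancer line expressing GR and a glucocorticoid response element-driven beta-lactamase gene is treated with compounds for 18 h; LiveBLAzer B/G FRET substrate is then applied and fluorescence read.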
# [17] = qHTS assay for small molecule disruptors of the mitochondrial membrane potential (AID 720635); further: potency means the concentration at half of the fitted maximal effect
# Method in brief: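 HepG2 cells exposed to compound 1 hr at 37C, then Mito-MPS dye 30 min. Ratio read of aggregate (540/590 nm) versus monomer (490/535 nm) fluorescence.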
# [18] = biological target: Glucocorticoid receptor (Homo sapiens) (UniProt P04150); test: qHTS assay to identify small molecule antagonists of the glucocorticoid receptor (GR) signaling pathway (AID 720692; active means well fitted inhibition curve with a large enough effect in the signal ratio in the repeat runs, not every such curve was filed as active; the % refers to the signal ratio; further: potency means the concentration at half of the fitted maximal effect)
# Method in brief: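 GRE-bla HeLa line, dex-stimulated (5 nM final). Compound exposure 18 h, 37 C. Beta-lactamase FRET read after 2 h RT substrate.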
# Tags describe the fitted curve by direction and shape or compound fluorescence and quenching.
# Chain of Glucocorticoid receptor (Homo sapiens) (P04150 whole entry, looked up): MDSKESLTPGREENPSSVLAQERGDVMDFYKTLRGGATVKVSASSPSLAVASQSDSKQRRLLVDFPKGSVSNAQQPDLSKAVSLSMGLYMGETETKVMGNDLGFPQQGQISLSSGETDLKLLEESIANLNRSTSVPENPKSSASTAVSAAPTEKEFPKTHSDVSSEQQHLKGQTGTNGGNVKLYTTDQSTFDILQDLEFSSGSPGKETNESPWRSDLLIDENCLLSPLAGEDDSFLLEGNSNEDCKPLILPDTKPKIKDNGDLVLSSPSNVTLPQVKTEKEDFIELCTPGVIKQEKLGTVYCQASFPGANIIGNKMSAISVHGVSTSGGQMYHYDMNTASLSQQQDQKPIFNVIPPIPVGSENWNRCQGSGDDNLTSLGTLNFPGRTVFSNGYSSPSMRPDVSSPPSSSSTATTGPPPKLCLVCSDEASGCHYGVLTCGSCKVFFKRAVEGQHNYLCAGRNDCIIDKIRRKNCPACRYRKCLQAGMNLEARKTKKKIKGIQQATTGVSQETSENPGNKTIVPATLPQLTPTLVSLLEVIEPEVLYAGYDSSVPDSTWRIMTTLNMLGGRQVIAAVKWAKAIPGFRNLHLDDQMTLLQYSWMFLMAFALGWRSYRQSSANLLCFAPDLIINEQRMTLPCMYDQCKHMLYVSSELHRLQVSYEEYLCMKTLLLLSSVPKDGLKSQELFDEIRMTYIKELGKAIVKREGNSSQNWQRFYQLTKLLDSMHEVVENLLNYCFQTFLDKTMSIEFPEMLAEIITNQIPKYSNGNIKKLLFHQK
Compound,Potency [1],Potency [2],Potency [3],Potency [4],Potency [5],Potency [6],outcome [7],Potency [8],outcome [9],Potency [10],Potency [11],Potency [12],Potency [13],Potency [14],Potency [15],Potency [16],Potency [17],Potency [18]
OC1(c2ccc(Cl)c(C(F)(F)F)c2)CCN(CCCC(c2ccc(F)cc2)c2ccc(F)cc2)CC1,9.44 µM (active),23.7 µM (active),inactive,inactive,inactive,inactive,inactive,inactive,inactive,inactive,inactive,inactive,–,–,–,–,–,–
COc1ccc(CN2CCN(C(c3ccc(F)cc3)c3ccc(F)cc3)CC2)c(OC)c1OC,26.6 µM (active),21.1 µM (active),inactive,inactive,inactive,inactive,inactive,inactive,inactive,inactive,inactive,inactive,inactive,inactive,inactive,4.77 µM (active),–,–
CCCCCCCC/C=C\CCCCCCCCOCCO,31.6 µM (active),39.8 µM (active),79.4 µM (active),inactive,inactive,inactive,inactive,inactive,–,inactive,inactive,inactive,–,inactive,inactive,–,1.78 µM (active),–
C[n+]1ccn(Cc2ccccc2)c1,inactive,inactive,inactive,inactive,inactive,inactive,inactive,inactive,inactive,inactive,inactive,inactive,inactive,inactive,inactive,inactive,inactive,inactive
[Cl][Au]([Cl])[Cl],68.6 µM (active),30.6 µM (active),inactive,inactive,inactive,inactive,inactive,inactive,–,inactive,–,inactive,inactive,inactive,inactive,–,–,–
CN(C/C=C/C#CC(C)(C)C)Cc1cccc2ccccc12,–,inactive,inactive,inactive,inactive,inactive,inactive,inactive,inactive,inactive,inactive,inactive,–,inactive,inactive,inactive,inactive,inactive
CCCCN(CCCC)C(=O)N(CCCC)CCCC,inactive,inactive,–,inactive,–,inactive,inactive,inactive,inactive,inactive,–,inactive,inactive,inactive,inactive,inactive,–,–
CCN(CC)CCNC(=O)c1c(C)[nH]c(/C=C2\C(=O)Nc3ccc(F)cc32)c1C,11.9 µM (active),–,inactive,inactive,inactive,inactive,inactive,inactive,–,inactive,inactive,inactive,inactive,inactive,inactive,–,–,–
O=[N+]([O-])c1cc(Cl)c(Cl)c(Cl)c1Cl,inactive,inactive,inactive,inactive,inactive,inactive,inactive,inactive,–,inactive,inactive,inactive,inactive,inactive,inactive,–,–,–
OCc1c[nH]c2ccccc12,inactive,inactive,–,inactive,inactive,inactive,inactive,inactive,–,inactive,inactive,inactive,inactive,inactive,inactive,–,24.3 µM (active),–
Cc1ccc2oc(CN(Cc3ccccc3)C(=O)Nc3c(F)cc(F)cc3F)c(-c3ccc(Cl)cc3)c2c1,–,inactive,–,inactive,–,inactive,inactive,inactive,inactive,inactive,inactive,inactive,inactive,inactive,inactive,inactive,18.7 µM (active),inactive
CN1CCC(Nc2ncc3ncnc(Nc4ccc(F)c(Cl)c4)c3n2)CC1,inactive,inactive,inactive,inactive,–,–,–,–,–,inactive,–,12.6 µM [fluorescent] (active),inactive,–,inactive,–,–,–
CNc1ccc(O)cc1,–,inactive,–,inactive,–,inactive,inactive,inactive,inactive,inactive,–,inactive,inactive,inactive,–,–,–,–
CC(C)(C)c1ccc(C(=O)CCCN2CCC(OC(c3ccccc3)c3ccccc3)CC2)cc1,21.1 µM (active),inactive,inactive,inactive,inactive,inactive,inactive,inactive,–,inactive,inactive,inactive,inactive,–,inactive,–,–,–
Cc1cc(O)c(Cl)c(C)c1Cl,68.6 µM (active),61.1 µM (active),54.5 µM (active),inactive,inactive,inactive,inactive,inactive,inactive,inactive,–,inactive,inactive,inactive,inactive,inactive,1.93 µM (active),–
C[C@H](CCC(=O)O)[C@H]1CC[C@H]2[C@@H]3CC[C@@H]4C[C@H](O)CC[C@]4(C)[C@H]3CC[C@]12C,27.2 µM (active) and 27.3 µM (active),inactive,–,inactive,–,inactive,inactive,inactive,inactive,inactive,inactive,inactive,–,inactive,inactive,inactive,60.9 µM (active),19.4 µM (active) and 43.6 µM (active)
CCCCCCCCNC(C)C(O)c1ccc(SC(C)C)cc1 (stereo not given),10.6 µM (active),10.6 µM (active),–,inactive,inactive,inactive,inactive,inactive,inactive,inactive,inactive,inactive,inactive,inactive,–,–,–,–
S=c1[nH]c2ccccc2s1,inactive,inactive,inactive,inactive,inactive,inactive,inactive,inactive,inactive,inactive,inactive,inactive,inactive,inactive,inactive,inactive,26.6 µM (active) and 27.3 µM (active),inactive
OCCCCCCCCCCCCBr,–,–,inactive,inactive,inactive,inactive,–,inactive,inactive,inactive,inactive,inactive,inactive,inactive,inactive,inactive,62.1 µM (active),–
CC(C)n1nc(-c2cc3cc(O)ccc3[nH]2)c2c(N)ncnc21,26.6 µM (active),0.75 µM (active),inactive,inactive,inactive,inactive,inactive,inactive,inactive,inactive,inactive,inactive,inactive,inactive,inactive,–,–,–
CCc1cc(SCc2sc(-c3ccc(C(F)(F)F)cc3)nc2CN2CCN(c3ccc(OC)cc3)CC2)ccc1OCC(=O)O,9.69 µM (active),48.6 µM (active),inactive,inactive,inactive,inactive,–,inactive,inactive,inactive,inactive,inactive,–,inactive,inactive,–,19.3 µM (active),–
CCOc1nc2cccc(C(=O)OC(C)OC(=O)OC3CCCCC3)c2n1Cc1ccc(-c2ccccc2-c2nn[nH]n2)cc1 (stereo not given),12.2 µM (active),–,–,inactive,inactive,inactive,inactive,inactive,inactive,inactive,inactive,inactive,inactive,inactive,inactive,–,13.7 µM (active),–
Nc1ccc2cc(S(=O)(=O)O)cc(O)c2c1N=Nc1ccccc1C(F)(F)F,–,–,inactive,inactive,–,inactive,inactive,inactive,inactive,inactive,inactive,inactive,inactive,inactive,inactive,inactive,–,inactive
O=C(c1ccc(F)cc1)C1CCN(CCn2c(=O)[nH]c3ccccc3c2=O)CC1,inactive,inactive,inactive,inactive,inactive,inactive,–,inactive,inactive,inactive,inactive,inactive,inactive,inactive,–,inactive,–,–
CSc1ccc(/C=C2/C(C)=C(CC(=O)O)c3cc(F)ccc32)cc1,26.6 µM (active),–,inactive,inactive,inactive,inactive,inactive,inactive,inactive,inactive,inactive,inactive,inactive,inactive,inactive,–,–,–
CC1=C(/C=C/C(C)=C/C=C/C(C)=C/C=O)C(C)(C)CCC1,43 µM (active),60.8 µM (active),–,inactive,inactive,inactive,inactive,inactive,inactive,inactive,–,inactive,inactive,–,inactive,–,15.3 µM (active),–
NNc1nc(-c2ccccc2)cs1,–,4.99 µM (active),inactive,inactive,inactive,inactive,–,inactive,–,inactive,inactive,inactive,inactive,inactive,inactive,inactive,1.58 µM (active),–
CCN(C(=O)N(CC)c1ccccc1)c1ccccc1,inactive,inactive,–,inactive,inactive,inactive,inactive,inactive,inactive,inactive,inactive,inactive,inactive,inactive,inactive,inactive,–,inactive
CCC(N)(CO)CO,inactive,inactive,inactive,inactive,inactive,inactive,inactive,inactive,inactive,inactive,–,inactive,inactive,inactive,inactive,inactive,inactive,inactive
C[n+]1cc2c3c(ccc2c2ccc4cc5c(cc4c21)OCO5)OCO3,1.5 µM (active),11.9 µM (active),11.9 µM (active),inactive,inactive,inactive,inactive,inactive,inactive,inactive,inactive,inactive,inactive,–,inactive,–,8.41 µM (active),–
